Holding throughout (assay): NCI-60 one-dose screen, 48 h (100 = growth as untreated, 0 = no growth, -100 = all killed)
Assay [1] deals with SK-MEL-2 melanoma. The conditions noted are these: 10 µM unless noted.
Assay [2] relates to EKVX NSCLC. The note with it: 10 µM unless noted.
Assay [3] deals with SN12C renal. The conditions noted are these: 10 µM unless noted.
The test system of assay [4] is UO-31 renal. The note with it: 10 µM unless noted.
Assay [5] has as its system ACHN renal. The note with it: 10 µM unless noted.
The subject of assay [6] is CAKI-1 renal. The note with it: 10 µM.
Assay [7] has as its system A498 renal. The note with it: 10 µM unless noted.
The subject of assay [8] is CCRF-CEM leukemia. The note with it: 10 µM unless noted.
Assay [9] concerns MOLT-4 leukemia. The conditions noted are these: 10 µM unless noted.
Assay [10] deals with SR leukemia. The note with it: 10 µM unless noted.
Assay [11] deals with RPMI-8226 leukemia. The note with it: 10 µM unless noted.
Assay [12] relates to OVCAR-8 ovarian. The conditions noted are these: 10 µM unless noted.
Assay [13] deals with OVCAR-4 ovarian. The note with it: 10 µM unless noted.
The test system of assay [14] is SK-OV-3 ovarian. The conditions noted are these: 10 µM unless noted.
Assay [15] deals with OVCAR-3 ovarian. The note with it: 10 µM unless noted.
Assay [16] relates to HS 578T breast. The conditions noted are these: 10 µM unless noted.
In assay [17] the test system is NCI/ADR-RES ovarian. The conditions noted are these: 10 µM unless noted.
The test system of assay [18] is OVCAR-5 ovarian. The note with it: 10 µM unless noted.
Assay [19] relates to IGROV1 ovarian. The conditions noted are these: 10 µM unless noted.

The panel holds about 83,000 compounds, 20% with a hit somewhere; the sample as a whole holds those more often.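 The test compound was applied at a single concentration to cells in 96-well plates for 48 hours, and percent growth was recorded.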 Unmarked numbers belong to inactive results. Active and inactive are the calls of the source. The calls were made as follows: active = growth percent below 10; inactive = the rest.

For `COc1ccccc1P(c1ccccc1OC)c1ccccc1OC`, the growth was 99.1% in [1]; 91% in assay [2]; 113% in assay [3]; 86.1% in assay [4]; 98.3% in assay [5]; 86.2% in assay [6]. For the same compound, the growth in assay [7] was 79.4%; in [8], 130%; in assay [9], 105%; in [10] it was 107%; in [11], 113%; in assay [12] it was 66%. In addition, the growth in [13] is 100%; in assay [14] it was 91.2%; in assay [15], 108%; in assay [16], 133%; in [17], 172%.
On to `O=C(Nc1cccc(-n2ccc3c(NC(=O)c4ccccc4)nccc32)c1)Nc1cc(C(F)(F)F)cc(C(F)(F)F)c1`, for which the growth in assay [1] was -11.9% (active); in assay [2], 19%; in assay [3], 12.7%; in assay [4] it was 12.1%; in assay [5], 8.65% (active); in assay [6] it was 15.3%. For the same compound, the growth in assay [8] is -4.29% (active); in assay [9] it was 7.11% (active); in assay [10], -14.9% (active); in [11] it was -30.6% (active); in assay [12], -32.1% (active); in assay [18] it was 28%. Besides, the growth in assay [13] was 43.9%; in assay [14], 13.5%; in [19], 6.92% (active); in assay [15] it was -26.9% (active); in assay [17], -30.5% (active).
For the compound `O=C(Nc1ccc(-n2cc(-c3ccncc3)c(-c3ccc(O)c(Cl)c3)n2)cc1)Nc1cc(C(F)(F)F)cc(C(F)(F)F)c1`, the growth in [1] is 77.6%; in assay [2] it was 44.6%; in assay [3] it was 61.6%; in assay [4], 59.6%; in assay [5], 65.5%; in [6], 46.6%. The growth is 65.9% in assay [7]; 55.8% in [8]; 64.3% in assay [9]; 45% in assay [11]; 56.4% in [12]; 75.7% in assay [18]. The growth in [13] is 82.2%; in assay [14], 81.7%; in [19] it was 56.3%; in [15], 33.3%; in assay [17], 55%.
For the compound `CCOC(=O)n1cnc2c(Cl)ncnc21`, the growth is 154% in [1]; 106% in assay [2]; 119% in assay [3]; 97% in assay [4]; 108% in [5]; 89.8% in assay [6]. In addition, the growth in [7] was 86%; in assay [8] it was 109%; in assay [9] it was 106%; in assay [11], 116%; in [12] it was 65%; in [13], 107%. The growth is 94.2% in [14], 112% in [15], 138% in [16] and 246% in assay [17].
As to `Nc1nccc2c1ccn2-c1ccc(NC(=O)Nc2cccc(C(F)(F)F)c2)cc1`, the growth in assay [1] was 113%; in assay [2] it was 93.7%; in assay [3] it was 87.1%; in assay [4] it was 81.4%; in assay [5], 91.6%; in assay [6], 97.4%. The growth in assay [7] is 88.4%; in assay [9], 82.8%; in [11], 67.4%; in [12] it was 93.1%; in [18] it was 97.9%; in [13], 108%. For the same compound, the growth in assay [14] is 104%; in assay [19], 95.1%; in assay [15], 80.8%.
For the compound `CC1OC(n2c3ccccc3c3c4c(c5c6ccccc6[nH]c5c32)C(=O)N(CCN[C@@H]2CCC[C@H]2N)C4=O)CC(O)C1O` (stereo partly specified), the growth in assay [1] is 47.1%; in assay [2] it was 23.3%; in [3] it was 13.7%; in assay [4], 63.3%; in assay [5], 25%; in assay [6], 78.6%. The growth in assay [8] was 13.2%; in [9] it was 2.71% (active); in [10] it was -19.1% (active); in [11], -5.48% (active); in assay [12], 18%; in [18] it was 49.2%. The growth was 24.7% in [13]; 20.1% in assay [14]; 22.7% in assay [19]; 27.7% in assay [15]; 30% in [16]; 77.6% in [17].
Turning to `CO[C@H]1/C=C/C=C/C=C/C[C@H](OC(=O)[C@@H](C)NC(=O)C2CCCCC2)[C@H](C)[C@@H](O)/C(C)=C\CCC2=CC(=O)C=C(NC(=O)C1)C2=O`, the growth is -42.7% (active) in assay [1]; -17% (active) in [2]; -10% (active) in assay [3]; 5.46% (active) in assay [4]; -34.8% (active) in assay [5]; 16.3% in assay [6]. Moreover, the growth is -2.6% (active) in assay [7]; -0.0954% (active) in assay [8]; -10.4% (active) in assay [9]; -26.5% (active) in assay [11]; -16.2% (active) in assay [12]; 3.19% (active) in assay [18]. Besides, the growth was -13.9% (active) in assay [13]; -21.3% (active) in [14]; 3.97% (active) in assay [19]; -19.9% (active) in assay [15]; -16.2% (active) in [16]; 32% in [17].
As for `CN[C@@H](CCCNC(N)=NC/C=C(/C)CCC=C(C)C)C(=O)N(C)[C@@H](CCCNC(N)=NCC=C(C)C)C(=O)N[C@H](C)[C@H](OS(=O)(=O)O)c1ccc(OS(=O)(=O)O)c(COS(=O)(=O)O)c1`, the growth in assay [1] was 105%; in [2] it was 113%; in assay [3], 101%; in [4], 97.6%; in assay [5], 113%; in [6], 106%. Moreover, the growth in [7] was 87%; in [8] it was 102%; in assay [9] it was 96.9%; in assay [10], 114%; in [11], 92.9%; in assay [12], 98.4%. Moreover, the growth in assay [18] was 113%; in [13], 120%; in [19] it was 110%; in [15] it was 107%; in [16], 97.3%; in assay [17] it was 105%.

The values are drawn from PubChem BioAssay (NCI).
